C diff HTS – blocks growth of Clostridium difficile | Clostridium difficile clinical isolate growth, OD600, 24 h; hits give low values | growth activity, negative = inhibition, % at 16 µg/mL (by protocol) | actives 0.25% (n = 86,000);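 active = mean growth activity at or below -80% and every replicate also at or below -80%; inconclusive = mean at or below -80% but some replicate above -80%; inactive = mean growth activity above -80%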;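 also: 0% = DMSO wells and -100% = levofloxacin 16 µg/mL wells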
T cruzi growth-1 – blocks T. cruzi growth in NIH3T3 culture. actives 5.9% (n = 77,000). inhibition, % at 8.34 µM. AID 624255. T. cruzi beta-gal in NIH3T3, GalScreen luminescence, 90 h;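 active = mean inhibition above about 93%, with at least 55% of replicates each passing it, limit read from the data, passing the limit was not always enough; inconclusive = only one of those two conditions holds; inactive = neither condition holds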
T cruzi growth-2 – blocks T. cruzi growth in NIH3T3 host cells. shares compounds with T cruzi growth-1. T. cruzi beta-gal in NIH3T3, GalScreen luminescence, 90 h. inhibition, % at 8.35 µM. actives 72% (n = 5,600);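 active = mean replicate inhibition above about 95% and at least 55% of replicates individually reaching it, limit read from the data; inconclusive = only one of the two criteria is met; inactive = neither criterion is met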
T cruzi growth-3 – inhibitors of T. cruzi proliferation. shares compounds with T cruzi growth-1. T. cruzi beta-gal in NIH3T3, GalScreen luminescence, 90 h. inhibition, % at 2.09 µM. actives 21% (n = 5,600);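 active = mean inhibition above about 95%, with at least 55% of replicates also reaching it, limit read from the data; inconclusive = meets just one of the two conditions; inactive = meets neither condition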;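 also: plate controls were neutral control median for no effect and positive control median for full effect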
3T3 cytotox – kills mouse NIH/3T3 fibroblasts; actives 14% (n = 5,600); AID 651742; shares compounds with T cruzi growth-1; NIH/3T3 viability, CellTiter-Glo ATP luminescence, 90 h; cytotoxicity (signal decrease), % at 8.35 µM;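 active = mean signal decrease across replicates above about 35% based on untreated-well scatter, with enough replicates individually passing, limit read from the data; inconclusive = no rule stated though some were filed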;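 also: 0% = median of neutral control wells and 100% = median of positive control wells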
3T3 cytotox 2 – kills mouse NIH/3T3 fibroblasts; inhibition, % at 24.9 µM; shares compounds with T cruzi growth-1; actives 56% (n = 5,600); NIH/3T3 viability, CellTiter-Glo ATP luminescence, 90 h;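 active = mean loss of cell viability signal at or above a set limit, and enough replicates individually reaching it; inconclusive = meets only the mean limit or only the replicate share; inactive = meets neither condition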;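 also: 0% = median of neutral control wells and 100% = median of positive control wells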
* = called active by the depositor; ? = inconclusive; nt = no result shown. This excerpt belongs to a sample that is enriched for hits.

SMILES	C diff HTS	T cruzi growth-1	T cruzi growth-2	T cruzi growth-3	3T3 cytotox	3T3 cytotox 2
Cc1ccc(-c2cnc3c(c2)C(=O)N([C@H](C)CO)C[C@@H](C)[C@H](CN(C)CC2CCCCC2)O3)cc1	0	35	nt	nt	nt	nt
CNC[C@H]1OCCCC[C@@H](C)Oc2ccc(NC(=O)NC(C)C)cc2C(=O)N([C@@H](C)CO)C[C@H]1C	2	-16	nt	nt	nt	nt
C[C@@H]1CN([C@H](C)CO)C(=O)c2cc(NC(=O)NC3CCCCC3)ccc2O[C@@H](C)CCCCO[C@H]1CN(C)C(=O)Nc1ccc(F)cc1	0	nt	nt	nt	nt	nt
C[C@H](CO)N1C[C@H](C)[C@@H](CN(C)CC2CCCCC2)Oc2ccc(NS(=O)(=O)c3ccc(F)cc3)cc2CC1=O	-13	107*	107*	89	33	104*
CC(C)NC(=O)Nc1ccc2c(c1)CC(=O)N([C@H](C)CO)C[C@@H](C)[C@H](CN(C)C(=O)Nc1cccc3ccccc13)O2	-5	-17	nt	nt	nt	nt
O=C(Nc1ccc(C(F)(F)F)cc1)N[C@H]1CC[C@@H](CCNC(=O)c2ccccc2F)O[C@H]1CO	2	139*	45	31	-14	-4
O=C(N[C@H]1CC[C@@H](CC(=O)N2CCCCC2)O[C@H]1CO)c1cccc(F)c1	2	64	nt	nt	nt	nt
C[C@H]1CN([C@@H](C)CO)S(=O)(=O)c2ccc(-c3ccncc3)cc2O[C@@H]1CN(C)Cc1ccc(Oc2ccccc2)cc1	35	?	92	107*	86*	103*
C[C@H](CO)N1C[C@H](C)[C@@H](CN(C)Cc2ccc(Cl)c(Cl)c2)Oc2ccc(NS(C)(=O)=O)cc2C1=O	-4	15	nt	nt	nt	nt
CC(C)CC#Cc1ccc2c(c1)O[C@@H](CN(C)C(=O)NC1CCCC1)[C@@H](C)CN([C@H](C)CO)S2(=O)=O	-10	119*	106*	94	-3	102*
C[C@@H]1CN([C@@H](C)CO)C(=O)c2cc(NC(=O)Nc3ccccc3)ccc2O[C@@H](C)CCCCO[C@H]1CN(C)C(=O)Cc1ccccc1	nt	25	nt	nt	nt	nt
COc1cccc(NC(=O)Nc2ccc3c(c2)C(=O)N(C)[C@H]2CC[C@H](CC(=O)NCCc4ccccc4)O[C@H]2CO3)c1	-14	35	nt	nt	nt	nt
COCC#Cc1ccc2c(c1)O[C@H](CN(C)Cc1ccc(F)cc1)[C@@H](C)CN([C@H](C)CO)S2(=O)=O	-2	85	nt	nt	nt	nt
O=C(C[C@@H]1CC[C@H]2[C@@H](COC[C@@H](O)CN2Cc2cc(F)ccc2F)O1)N[C@@H]1CCN(Cc2ccccc2)C1	4	95	nt	nt	nt	nt
Cc1cc(C(=O)Nc2cccc3c2O[C@H](CN(C)C(=O)Nc2ccc4c(c2)OCO4)[C@H](C)CN([C@@H](C)CO)C3=O)n(C)n1	nt	-162	nt	nt	nt	nt
COc1ccc(CN(C)C[C@H]2OCCCC[C@H](C)Oc3ccc(NS(=O)(=O)c4ccc(F)cc4)cc3C(=O)N([C@@H](C)CO)C[C@H]2C)cc1	-13	103*	105*	66	26	103*
Cc1ccccc1S(=O)(=O)N[C@H]1CC[C@@H](CCn2cc(-c3ccccc3)nn2)O[C@H]1CO	-7	36	nt	nt	nt	nt
CN1c2ccc(-c3cccc(C#N)c3)cc2[C@H]2[C@H](CCN2S(=O)(=O)c2ccccc2)[C@@H]1CO	5	94	nt	nt	nt	nt
C[C@@H]1CN([C@@H](C)CO)C(=O)Cc2cc(NC(=O)Nc3cccc4ccccc34)ccc2O[C@@H]1CN(C)Cc1ccc(-c2ccccc2)cc1	10	103*	108*	75	23	?
COCC#Cc1ccc2c(c1)O[C@@H](CN(C)Cc1ccncc1)[C@@H](C)CN([C@@H](C)CO)S2(=O)=O	1	?	97*	71	20	18
C[C@@H]1CN([C@H](C)CO)C(=O)c2cc(C#Cc3cccc(F)c3)cnc2O[C@@H]1CN(C)C(=O)c1ccccc1F	-6	86	nt	nt	nt	nt
COc1ccc2c3c(n(C)c2c1)[C@H](CO)N(S(C)(=O)=O)CC31CCN(C(=O)C2CCCC2)CC1	-5	nt	nt	nt	nt	nt
CC(C)NC(=O)N1[C@H](CO)[C@H]2c3ccccc3N(C(=O)Nc3ccccc3)C[C@H]21	-5	-39	nt	nt	nt	nt
C[C@H](CO)N1C[C@H](C)[C@@H](CN(C)C(=O)Nc2ccc(F)cc2)Oc2ccc(NS(=O)(=O)c3ccc(F)cc3)cc2CC1=O	-3	9	nt	nt	nt	nt
O=C(c1ccc(F)cc1)N1CC[C@@H]2[C@H]1c1cc(-c3ccccc3F)ccc1N[C@@H]2CO	3	100*	95*	70	10	103*
SMILES	C diff HTS	T cruzi growth-1	T cruzi growth-2	T cruzi growth-3	3T3 cytotox	3T3 cytotox 2
CC(=O)N1[C@@H](CO)[C@@H](c2ccccc2)[C@@H]1CN(CC1CCC1)C(=O)CN(C)C	5	98*	30	-18	8	22
CN1c2ccc(-c3cccc(C#N)c3)cc2[C@H]2[C@H](CCN2C(=O)CN2CCOCC2)[C@@H]1CO	-6	57	nt	nt	nt	nt
C[C@H]1CCCCO[C@H](CN(C)S(=O)(=O)c2cccs2)[C@@H](C)CN([C@@H](C)CO)C(=O)c2cc(NS(=O)(=O)c3ccccc3)ccc2O1	-6	105*	106*	37	-10	-24
COc1ccccc1-c1ccc([C@@H]2[C@@H](C#N)N(C(=O)C3CC3)[C@@H]2CO)cc1	2	104*	37	-11	-8	12
COc1ccccc1-c1ccc2c(c1)O[C@H](CN(C)C(=O)c1cccnc1)[C@@H](C)CN([C@@H](C)CO)S2(=O)=O	1	nt	nt	nt	nt	nt
CC(C)NC(=O)N(C)C[C@H]1Oc2cc(C#C[C@H](C)O)ccc2S(=O)(=O)N([C@@H](C)CO)C[C@H]1C	1	nt	nt	nt	nt	nt
CC(=O)N(C)C[C@H]1Oc2cc(-c3ccc(F)cc3)ccc2S(=O)(=O)N([C@@H](C)CO)C[C@@H]1C	-1	8	nt	nt	nt	nt
C[C@H]1CN([C@@H](C)CO)C(=O)Cc2cc(NC(=O)NC3CCCCC3)ccc2O[C@@H]1CN(C)Cc1ccc(Cl)c(Cl)c1	-1	61	nt	nt	nt	nt
CN1c2ccc(-c3cccc(C#N)c3)cc2[C@@H]2[C@@H](CCN2C(=O)NC2CCCC2)[C@@H]1CO	-2	nt	nt	nt	nt	nt
CCCNC(=O)C[C@@H]1C[C@H]2c3cc(NC(=O)Cc4ccncc4)ccc3O[C@H]2[C@@H](CO)O1	-3	1	nt	nt	nt	nt
CCCN(C)C[C@H]1Oc2cc(C#Cc3ccccc3OC)ccc2S(=O)(=O)N([C@@H](C)CO)C[C@H]1C	5	97*	106*	80	7	105*
O=C(C1CCC1)N1CCCCN2[C@H](CO)[C@@H](c3ccc(C#CC4(O)CCCC4)cc3)[C@H]2C1	-6	-20	nt	nt	nt	nt
Cc1noc(C)c1S(=O)(=O)N(C)C[C@@H]1OCCCC[C@@H](C)Oc2ccc(NC(=O)Nc3cccc4ccccc34)cc2C(=O)N([C@@H](C)CO)C[C@H]1C	-1	104*	84	55	-14	-5

Screens deposited in PubChem BioAssay by Broad Institute.
